Screens deposited in PubChem by National Center for Advancing Translational Sciences (NCATS).
D2 PAM-1: positive allosteric modulators of human D2 dopamine receptor; DiscoveRx D2 beta-arrestin cells, luminescence, 90 min; 100% = 57 uM dopamine signal; potentiation, % (concentration not given with the values); 360,000 compounds, 0.23% hits; AID 624464; in the data active = potentiation above about 50%
Target sequence (P14416 whole entry, looked up): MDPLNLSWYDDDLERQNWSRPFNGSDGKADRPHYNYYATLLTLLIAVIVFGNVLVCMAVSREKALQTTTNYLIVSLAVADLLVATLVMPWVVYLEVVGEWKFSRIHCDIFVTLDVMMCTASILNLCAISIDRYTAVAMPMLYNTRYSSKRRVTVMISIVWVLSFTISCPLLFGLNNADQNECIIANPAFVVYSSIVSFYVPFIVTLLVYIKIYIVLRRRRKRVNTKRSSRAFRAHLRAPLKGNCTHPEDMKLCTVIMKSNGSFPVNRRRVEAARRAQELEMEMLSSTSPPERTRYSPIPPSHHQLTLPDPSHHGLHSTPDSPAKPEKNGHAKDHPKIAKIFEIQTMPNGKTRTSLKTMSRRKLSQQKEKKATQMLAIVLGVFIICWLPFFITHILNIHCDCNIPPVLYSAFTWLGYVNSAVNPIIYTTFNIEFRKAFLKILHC
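PathHunter beta-arrestin assay in DiscoveRx D2 cells. Compounds were added with an EC20 of dopamine (50 nM final) for 90 min at 37 deg C. Luminescence was read 1 h after detection reagent, with 57 uM dopamine as the EC100 control.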
D2 ag-1: agonists of human D2 dopamine receptor; AID 485358; 340,000 compounds, 0.53% hits; P14416; activation, % at 2 µM; HEK293 T-REx D2 cells, calcium flux agonist mode;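 active = activation over 3 SD above normal in the single-dose calcium agonist read, cut at about 30% in these data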; also: 0% is about no effect
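Tetracycline-induced HEK293 T-REx cells with force-coupled D2 receptor, plated overnight at 30 C, loaded with no-wash calcium dye. After a 10 s baseline, compound was pin-added and calcium flux read kinetically for 180 s; calcium rises flagged agonists.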
D2 antag: antagonists of human D2 dopamine receptor; HEK293 TREx D2 cells, calcium flux, dopamine EC80; inhibition, % at 10 µM; P14416; 340,000 compounds, 2% hits; in the data active = inhibition above about 30%; inactive = below that, where a call was filed; also: 0% is about no effect
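Cells plated overnight at 30 C with tetracycline; no-wash calcium dye, 30–90 min RT; 10 s baseline; compound pinned; 180 s read; EC80 dopamine added; another 180 s read.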
D2 PAM-2: D2 dopamine receptor (human) potentiation; P14416; HEK293 T-REx D2, calcium flux, EC20 dopamine potentiation; potentiation, % at 10 µM; 340,000 compounds, 0.34% hits;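 active = potentiation over 3 SD above the plate norm, cut at about 30% in these data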; also: 0% is about no effect
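Using a no-wash calcium dye in inducible, force-coupled HEK293 Trex cells expressing D2, we tracked fluorescence each second for 180 s after compound, then for 180 s after EC20 dopamine to detect augmented signalling.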
D2 ag-2: agonists of human D2 dopamine receptor (beta-arrestin); activation, % (concentration not given with the values); DiscoveRx PathHunter D2 beta-arrestin, luminescence, 90 min; 100% = 57 uM dopamine signal; P14416; 360,000 compounds, 0.084% hits; AID 624465; in the data active = activation above about 40%
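DiscoveRx PathHunter D2 beta-arrestin cells (2,100/well) attached overnight, then compound-stimulated 90 min at 37 C in HBSS/10 mM HEPES/0.1% Tween-20 buffer; beta-galactosidase complementation read by luminescence after 1 h at ambient temperature. Dopamine 57 uM final (EC100) as control.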
Numbers without * were called inactive; ? = inconclusive; . = no result given. Compounds with a hit are over-represented: about 2.4% of the library has one in this group of screens.

SMILES	D2 PAM-1	D2 ag-1	D2 antag	D2 PAM-2	D2 ag-2
CCN1C(=O)[C@H]2[C@@H](c3ccc(C)cc3)N3C(=O)N(c4ccccc4)C(=O)[C@@]3(Cc3ccc(Cl)cc3)[C@H]2C1=O	-72	2	4	5	-1
OCC1OC2C(NC(=S)N2c2ccccc2)C(O)C1O (stereo not drawn)	-13	.	.	.	-1
CCCn1c(N)c(NCCN2CCOCC2)c(=O)n(CC(=O)NCc2ccccc2)c1=O	-1	1	33*	3	-3
O=C(Nc1cccnc1)c1cccc(S(=O)(=O)N2CCCCC2)c1	-1	1	53*	-3	1
CCN(CC)CC(C)CNC(=O)c1cc(-c2ccc(Br)s2)nc2ccccc12 (stereo not drawn)	.	1	.	-9	.
O=C(CN1CCN(c2ccccc2F)CC1)c1ccc(O)c(O)c1	-15	61*	9	-22	10
COc1ccc(Cn2nnnc2C(C(C)C)N2CCN(c3ccccc3OC)CC2)cc1 (stereo not drawn)	-4	0	53*	-9	-1
O=C1c2ccccc2C(=O)N1CCc1nc2ccccc2c(=O)n1Cc1ccco1	4	1	40*	1	-3
Cc1cccc(CNC(=O)c2ccc(NC(=O)N3CC(C)Sc4ccccc43)cc2)c1 (stereo not drawn)	.	0	.	-1	.
COCCCNC(=O)c1cnn(-c2ccccc2Cl)c1C1CCN(C(=O)OC(C)(C)C)CC1	.	.	.	5	.
Cc1cccc2sc(N(CCN(C)C)C(=O)/C=C/c3cccs3)nc12	-43	0	32*	-19	-4
CN(C)CCCNc1oc(-c2ccccc2Cl)nc1S(=O)(=O)c1ccccc1	-2	1	86*	-31	-2
CCN(CC)C(=O)CSc1nc(O)c(Cc2ccc(OC)cc2)c(=O)[nH]1	-4	0	-25	15	-5
O=C(Nc1cc(Cl)cc(Cl)c1)N1CCCN(Cc2ccccc2)CC1	-32	0	87*	-25	2
Cc1ccc(N2C(N)=C(C#N)C3(C(=O)N(C)c4ccccc43)C3=C2CC(C)(C)CC3=O)cc1Cl (stereo not drawn)	-2	1	-1	-12	-1
CCC(c1ccc(O)c(O)c1)C(CC)c1ccc(O)c(O)c1 (stereo not drawn)	16	.	.	.	59*
COc1ccc(Br)cc1C1Nc2ccccc2C(=O)N1NC(=O)c1ccncc1 (stereo not drawn)	-36	0	2	30*	-1
Cc1ccnn2cc3c(=O)n(C)c(=O)n(C)c3c12	.	-2	11	31*	.
COc1cc(NC(C)=O)c2ncccc2c1NC(C)=O	-4	1	37*	13	-6
C[C@@H]1CCCCO[C@H](CN(C)C(=O)Cc2ccccc2)[C@@H](C)CN([C@H](C)CO)C(=O)c2cc(NC(=O)Nc3ccccc3)ccc2O1	1	.	.	.	5
CCOc1ccc(NC(=O)[C@@H](c2ccccc2)N2Cc3ccccc3C2=O)cc1	.	0	.	9	.
CC(C)(C)c1nc2c(C#N)c(-c3ccc(Cl)cc3)ccn2n1	68*	1	-26	0	?
COc1ccccc1C1CCN(Cc2ccccc2)CC1	-40	32*	83*	-29	-8
O=C(NCCc1ccc(Cl)cc1)C1CCN(c2cnccn2)CC1	2	-1	0	-3	1
CC(=O)c1c(C)[nH]c(C(=O)OCCCCN2C(=O)c3ccccc3C2=O)c1C	9	-1	48*	4	-2
SMILES	D2 PAM-1	D2 ag-1	D2 antag	D2 PAM-2	D2 ag-2
CC(C)(C)N(Cc1ccccc1)C(=O)COC(=O)C1CCN(c2ccc(C(F)(F)F)cn2)CC1	-15	0	-17	59*	-6
COc1ccc2sc(N(Cc3cccnc3)C(=O)C3CCCCC3)nc2c1	.	1	.	-3	.
COC(=O)c1ccc2nc(-c3ccccc3)c(Cc3ccccc3OC)n2c1	-9	.	.	.	-9
O=C(COc1ccccc1)NCC(c1ccco1)N1CCN(c2ccccc2F)CC1 (stereo not drawn)	-5	34*	0	-5	?
CCOC(=O)c1ccc(Oc2nc(OC)cc(OC)n2)cc1	1	-1	7	7	-3
COc1cc(/C=N\NC(=O)c2ccc(C)nc2)ccc1OC(=O)c1ccco1	3	0	34*	-10	1
CC1(C(=O)NC2CCN(Cc3ccccc3)CC2)CCN1Cc1ccc2ccccc2c1 (stereo not drawn)	-13	.	.	.	-6
COc1cc(-c2cc(C(=O)Nc3c(Cl)cc(Cl)cc3Cl)c3ccccc3n2)cc(OC)c1OC	-14	0	5	7	-5
CCCCN1C(N)=NC[C@H]1Cc1ccc(O)cc1	-9	0	48*	-4	-5
O=C(NCc1ccco1)c1cc([N+](=O)[O-])cc([N+](=O)[O-])c1	83*	0	6	3	14
CCc1ccc(NCc2cc3ccc(OC)cc3n(CC(=O)Nc3ccc(C)c(Cl)c3)c2=O)cc1	.	0	.	5	.
COc1ccc(CNC(=O)CSc2nc(-c3ccc(OC)c(OC)c3)cc(C(F)(F)F)n2)cc1	.	0	.	8	.
O=C1CC(N2CCN(c3ccccc3)CC2)C(=O)N1c1ccc2c(c1)OCCO2 (stereo not drawn)	-16	0	38*	-6	-3
COc1ccc(CNC(=O)CN(C(=O)c2snc(C(N)=O)c2N)c2ccc(OC)c(OC)c2)cc1	2	0	31*	-5	3
COC(=O)c1cc(C)nc2c1c(=O)nc(SCc1cccc(C(F)(F)F)c1)n2C1CC1	.	-1	.	.	.
Cc1cccc(N=C(N2CCOCC2)P(=O)(N2CCOCC2)N2CCOCC2)c1	-11	0	11	65*	-2
COc1cccc(C(=O)Nc2cccc(C(=O)OCc3cc(=O)n4c(C)csc4n3)c2)c1	.	-2	.	8	.
CC(=O)c1cccc(NC(=O)N[C@@H](CC(C)C)C(=O)O)c1	-12	1	33*	6	-2
O=C(OCC(=O)N1CCCc2ccccc21)c1ccc(C(F)(F)F)cc1	6	2	9	-10	-5
CCc1ccc2[nH]c(=O)c(C(c3nnnn3Cc3ccccc3)N3CCOCC3)cc2c1 (stereo not drawn)	1	0	36*	-6	1
O=C1CCN(Cc2cccnc2)CCN1[C@H](CO)c1ccccc1	-6	0	0	-8	0
COc1ccc(OCC(=O)Nc2c(C(=O)N(CCN(C)C)Cc3ccco3)oc3ccccc23)cc1	-30	1	-3	31*	-4
CC1(C)Cc2c(c(N3CCOCC3)nc3sc(C(N)=O)c(N)c23)CO1	0	0	-9	10	-4
